In PubChem BioAssay (NCI):
Compounds without any hit were thinned out: in the full panel of roughly 83,000, 20% have a hit.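 Percent growth is the endpoint: 0 to 100 indicates growth inhibition (40 means 60% inhibition), 0 means no net growth, and negative values indicate cell death.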 Unmarked numbers belong to inactive results. Active and inactive are the calls of the source. The calls were made as follows: active = growth percent below 10; inactive = the rest.

Columns and labels:
Assay in all cases: NCI-60 one-dose screen, 48 h (100 = growth as untreated, 0 = no growth, -100 = all killed)
Details in all cases: 10 µM unless noted
[1] = tested on: HCT-15 colon
[2] = tested on: HT29 colon
[3] = tested on: SNB-19 CNS
[4] = tested on: U251 CNS
[5] = tested on: PC-3 prostate
[6] = tested on: SK-MEL-5 melanoma
[7] = tested on: UACC-62 melanoma
[8] = tested on: LOX IMVI melanoma
[9] = tested on: SK-MEL-28 melanoma
[10] = tested on: SK-MEL-2 melanoma
[11] = tested on: EKVX NSCLC
[12] = tested on: SN12C renal
[13] = tested on: UO-31 renal
[14] = tested on: TK-10 renal
[15] = tested on: ACHN renal
[16] = tested on: CAKI-1 renal
[17] = tested on: A498 renal
[18] = tested on: CCRF-CEM leukemia
[19] = tested on: MOLT-4 leukemia
[20] = tested on: SNB-75 CNS

## O=[N+]([O-])c1ccc(N/N=C\c2ccc(O)cc2O)nc1
[1]
  growth: 29.8%
[2]
  growth: 90.2%
[3]
  growth: 58.6%
[4]
  growth: 28.4%
[5]
  growth: 49.5%
[6]
  growth: 13.7%
[7]
  growth: 43.9%
[8]
  growth: 24.7%
[9]
  growth: 64.1%
[10]
  growth: 28.9%
[11]
  growth: 29.3%
[12]
  growth: 50.9%
[13]
  growth: 28.1%
[14]
  growth: 22.7%
[15]
  growth: 26.8%
[16]
  growth: 4.77% (active)
[17]
  growth: 107%
[18]
  growth: 18.8%
[19]
  growth: 13.6%

## Brc1ccsc1Br
[1]
  growth: 111%
[2]
  growth: 105%
[20]
  growth: 83.5%
[4]
  growth: 109%
[5]
  growth: 107%
[6]
  growth: 106%
[7]
  growth: 109%
[8]
  growth: 108%
[9]
  growth: 106%
[10]
  growth: 101%
[11]
  growth: 114%
[12]
  growth: 113%
[13]
  growth: 91.3%
[14]
  growth: 109%
[15]
  growth: 112%
[16]
  growth: 99.6%
[17]
  growth: 141%
[18]
  growth: 102%
[19]
  growth: 108%

## O=[N+]([O-])c1ccc(N/N=C/c2ccccc2O)nc1
[1]
  growth: 29.9%
[2]
  growth: 47%
[20]
  growth: 52.9%
[4]
  growth: 28.5%
[5]
  growth: 45.8%
[6]
  growth: 20%
[7]
  growth: 42.7%
[8]
  growth: 26.4%
[9]
  growth: 62%
[10]
  growth: 35%
[11]
  growth: 29.7%
[12]
  growth: 37.7%
[13]
  growth: 25.5%
[14]
  growth: 26.2%
[15]
  growth: 27.3%
[16]
  growth: 4.68% (active)
[17]
  growth: 97.8%
[18]
  growth: 17.1%
[19]
  growth: 14.3%

## COc1ccc2c(c1)sc1nc(-c3ccccc3)c(-c3cccc4ccccc34)n12
[1]
  growth: 23%
[2]
  growth: 1.35% (active)
[20]
  growth: 23.2%
[4]
  growth: 21.3%
[5]
  growth: 24.3%
[6]
  growth: 24.9%
[7]
  growth: 35.5%
[8]
  growth: 38.6%
[9]
  growth: 52.1%
[10]
  growth: 27.5%
[11]
  growth: 28.7%
[12]
  growth: 44.7%
[13]
  growth: 47.7%
[14]
  growth: 37.9%
[15]
  growth: 49.1%
[16]
  growth: 29.3%
[17]
  growth: 0.895% (active)
[18]
  growth: 22.3%
[19]
  growth: 27.1%

## Clc1ccccc1CNc1c2ccccc2nc2ccccc12
[1]
  growth: 13.6%
[2]
  growth: 5.54% (active)
[3]
  growth: 25.8%
[4]
  growth: 23.2%
[5]
  growth: 17.1%
[6]
  growth: 41.8%
[7]
  growth: 41%
[8]
  growth: 4.83% (active)
[9]
  growth: 50.5%
[10]
  growth: 55.6%
[11]
  growth: 25.9%
[12]
  growth: 27.8%
[13]
  growth: 17.5%
[14]
  growth: 42.5%
[15]
  growth: 12.2%
[16]
  growth: 25.2%
[17]
  growth: -5.85% (active)
[18]
  growth: 10.7%
[19]
  growth: 5.14% (active)

## COc1cc2ncnc(Nc3ccc(S(=O)(=O)Nc4cc(C)on4)cc3)c2cc1OCCCN1CCN(c2ccc([N+](=O)[O-])cc2)CC1
[1]
  growth: 105%
[2]
  growth: 107%
[20]
  growth: 91.9%
[4]
  growth: 97.1%
[5]
  growth: 104%
[6]
  growth: 111%
[7]
  growth: 94.4%
[8]
  growth: 96.1%
[9]
  growth: 112%
[10]
  growth: 109%
[11]
  growth: 116%
[12]
  growth: 102%
[13]
  growth: 79.2%
[14]
  growth: 103%
[15]
  growth: 109%
[16]
  growth: 92.8%
[17]
  growth: 110%
[18]
  growth: 99.1%
[19]
  growth: 111%

## O/N=C/c1ccncc1
[1]
  growth: 104%
[2]
  growth: 94.5%
[3]
  growth: 122%
[4]
  growth: 102%
[5]
  growth: 95.9%
[6]
  growth: 105%
[7]
  growth: 111%
[8]
  growth: 100%
[9]
  growth: 115%
[10]
  growth: 112%
[11]
  growth: 100%
[12]
  growth: 121%
[13]
  growth: 102%
[14]
  growth: 100%
[15]
  growth: 109%
[16]
  growth: 84.3%
[17]
  growth: 101%
[18]
  growth: 95.5%
[19]
  growth: 111%

## C=CC(=O)N1CN(C(=O)C=C)CN(C(=O)C=C)C1
[1]
  growth: 3.65% (active)
[2]
  growth: 26.2%
[20]
  growth: 60%
[4]
  growth: 88.9%
[5]
  growth: 90.8%
[6]
  growth: 71.5%
[7]
  growth: 74.3%
[8]
  growth: 71.4%
[9]
  growth: 72.7%
[10]
  growth: 110%
[11]
  growth: 108%
[12]
  growth: 95.2%
[13]
  growth: 55.2%
[14]
  growth: -11.4% (active)
[15]
  growth: 22.4%
[16]
  growth: 3.54% (active)
[17]
  growth: 106%
[18]
  growth: 10.1%
[19]
  growth: 23.4%

## CCCCOc1nc2ccccc2cc1/C=C/c1cc(/C=C/c2cc3ccccc3nc2OCCCC)n(-c2ccccc2)n1
[1]
  growth: 116%
[2]
  growth: 93.5%
[20]
  growth: 82.5%
[4]
  growth: 99%
[5]
  growth: 93.1%
[6]
  growth: 101%
[7]
  growth: 81.3%
[8]
  growth: 95.9%
[9]
  growth: 114%
[10]
  growth: 101%
[11]
  growth: 105%
[12]
  growth: 95.3%
[13]
  growth: 75.2%
[14]
  growth: 119%
[15]
  growth: 103%
[16]
  growth: 88.3%
[17]
  growth: 95.9%
[18]
  growth: 101%
[19]
  growth: 99%

## CC(C)CCSc1nc(-c2ccc(F)cc2)c(C#N)c(N2CCCCC2)n1
[1]
  growth: 97.7%
[2]
  growth: 83.2%
[20]
  growth: 94.2%
[4]
  growth: 93.6%
[5]
  growth: 89.2%
[6]
  growth: 95.8%
[7]
  growth: 70.3%
[8]
  growth: 93%
[9]
  growth: 96.3%
[10]
  growth: 85.7%
[11]
  growth: 97.2%
[12]
  growth: 107%
[13]
  growth: 80.4%
[14]
  growth: 97.4%
[15]
  growth: 91.8%
[16]
  growth: 75.6%
[17]
  growth: 88%
[18]
  growth: 89.9%
[19]
  growth: 70%

## O=C(Nc1cccc(N=Cc2c(O)ccc3ccccc23)c1)c1ccccc1
[1]
  growth: 93.6%
[2]
  growth: 90.9%
[20]
  growth: 77.9%
[4]
  growth: 92.6%
[5]
  growth: 86.9%
[6]
  growth: 91.3%
[7]
  growth: 94.4%
[8]
  growth: 96.1%
[9]
  growth: 107%
[10]
  growth: 87.9%
[11]
  growth: 93.8%
[12]
  growth: 99%
[13]
  growth: 65.9%
[14]
  growth: 92.4%
[15]
  growth: 96.3%
[16]
  growth: 84.7%
[17]
  growth: 103%
[18]
  growth: 90.8%
[19]
  growth: 147%

## Cc1ccccc1C1CC(=O)c2ccccc2C1C (stereo not drawn)
[1]
  growth: 96.9%
[2]
  growth: 100%
[3]
  growth: 94.5%
[4]
  growth: 88.5%
[5]
  growth: 99.4%
[6]
  growth: 105%
[7]
  growth: 87.4%
[8]
  growth: 100%
[9]
  growth: 107%
[10]
  growth: 120%
[11]
  growth: 101%
[12]
  growth: 99.1%
[13]
  growth: 82.1%
[14]
  growth: 105%
[15]
  growth: 108%
[16]
  growth: 106%
[17]
  growth: 88.5%
[18]
  growth: 95.2%
[19]
  growth: 93.5%

## C[Si](C)(C)C(c1ccccc1)c1ccccc1
[1]
  growth: 91.8%
[2]
  growth: 101%
[20]
  growth: 102%
[4]
  growth: 100%
[5]
  growth: 80.3%
[6]
  growth: 115%
[7]
  growth: 108%
[8]
  growth: 95.9%
[9]
  growth: 115%
[10]
  growth: 127%
[11]
  growth: 109%
[12]
  growth: 102%
[13]
  growth: 82.3%
[14]
  growth: 108%
[16]
  growth: 86.2%
[17]
  growth: 99.7%
[18]
  growth: 79.4%
[19]
  growth: 81.8%

## CCCCOc1nc2ccc(C)cc2cc1/C=C/C(=O)/C=C(O)/C=C/c1cc2cc(C)ccc2nc1OCCCC
[1]
  growth: 110%
[2]
  growth: 101%
[20]
  growth: 92.7%
[4]
  growth: 88.3%
[5]
  growth: 99%
[6]
  growth: 105%
[7]
  growth: 87.6%
[8]
  growth: 91.6%
[9]
  growth: 107%
[10]
  growth: 103%
[11]
  growth: 102%
[12]
  growth: 111%
[13]
  growth: 97.7%
[14]
  growth: 102%
[15]
  growth: 102%
[16]
  growth: 98.1%
[17]
  growth: 116%
[18]
  growth: 97.6%
[19]
  growth: 98.8%

## ClCCn1cnc2c(SCc3ccccc3Cl)ncnc21
[1]
  growth: 21.3%
[2]
  growth: 26.3%
[20]
  growth: 79.2%
[4]
  growth: 30.4%
[5]
  growth: 38.7%
[6]
  growth: 38.4%
[7]
  growth: 33.7%
[8]
  growth: 7.06% (active)
[9]
  growth: 47.3%
[11]
  growth: 66.8%
[12]
  growth: 44.8%
[14]
  growth: 34.4%
[15]
  growth: 38.4%
[16]
  growth: 47.6%
[17]
  growth: 39%
[18]
  growth: 24.2%
[19]
  growth: -28% (active)

## O=C1OC(/C=C/c2ccccc2)=NC/1=C/c1ccccc1[N+](=O)[O-]
[1]
  growth: 97.9%
[2]
  growth: 98.2%
[20]
  growth: 82%
[4]
  growth: 100%
[5]
  growth: 92.7%
[6]
  growth: 99.8%
[7]
  growth: 110%
[8]
  growth: 89.1%
[9]
  growth: 97.3%
[10]
  growth: 94.7%
[12]
  growth: 104%
[13]
  growth: 66.5%
[14]
  growth: 115%
[15]
  growth: 91.8%
[16]
  growth: 88.7%
[17]
  growth: 121%
[19]
  growth: 91.1%

## COc1cc(NCC(O)CN(CC(C)C)CC(C)C)c2ncccc2c1 (stereo not drawn)
[1]
  growth: 80.1%
[2]
  growth: 77.9%
[20]
  growth: 82.8%
[4]
  growth: 80.7%
[5]
  growth: 58.6%
[6]
  growth: 86.1%
[7]
  growth: 76.9%
[8]
  growth: 83.6%
[9]
  growth: 75.3%
[10]
  growth: 100%
[11]
  growth: 93.2%
[12]
  growth: 84.6%
[13]
  growth: 88.6%
[14]
  growth: 113%
[15]
  growth: 87.6%
[16]
  growth: 99.2%
[17]
  growth: 70%
[18]
  growth: 57.8%
[19]
  growth: 74.9%
